Source: PubChem (several laboratories)
PABP FP inh: PABP poly(A) RNA binding inhibitors, primary screen, biochemical, fluorescence polarization, uHTS. calls only at 35 µM. Polyadenylate-binding protein 1 (Homo sapiens), P11940. 290,000 compounds, 1% hits;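 also: calls also rest on retests at 20 µM and on dose response follow-up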
PABP1 MLLE inh: inhibitors of PABP1 MLLE–PAM2 peptide binding, primary screen, biochemical, fluorescence polarization, FITC-PAM2, GST-MLLE | inhibition, % at 20 µM | 360,000 compounds, 0.36% hits | Polyadenylate-binding protein 1 (Homo sapiens), P11940; in the data active = inhibition above about 35%, passing the limit was not always enough;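 also: plate controls were DMSO wells with GST-MLLE for no effect and wells lacking GST-MLLE protein for full effect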
ABCB6 inh MLPCN: ABCB6 transporter inhibitors, primary screen, K562-ABCB6 cells, flow cytometry, MLPCN library; ATP-binding cassette sub-family B member 6 (Homo sapiens), Q9NP58; K562-ABCB6 porphyrin accumulation, 1 h; active compounds read low; fluorescence ratio to DMSO, % at 10 µM; 360,000 compounds, 0.19% hits;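 active = fluorescence ratio to DMSO below 75%, the collection mean minus 3 SD; inconclusive = too few cells collected in the well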;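 also: signal is porphyrin accumulated inside mitochondria; 100% equals median channel fluorescence of DMSO control wells; lower ratio means ABCB6 inhibition with less porphyrin fluorescence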
AI-2 QS modul: Vibrio harveyi AI-2 quorum sensing modulators, primary screen, JMH597 strain, luminescence/OD600 ratio; activity change, % at 7.5 µM; AID 2094, 2009; 300,000 compounds, 0.4% hits; Vibrio harveyi JMH597 AI-2 luminescence/OD600 ratio, 9 h; active compounds read low; strain lacks LuxN and CqsS sensors; 0 = neutral-control median; in the data active = activity change below about -75%, passing the limit was not always enough; inconclusive = no clear call, values can overlap the other calls;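 also: luminescence divided by OD600 gain over 9 h not by final OD600 alone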
eIF4H FP inh: human eIF4H binding inhibitors, primary screen, translation initiation inhibitor project, biochemical, uHTS, fluorescence polarization. eIF4H fluorescence polarization binding assay. inhibition, % at 35 µM. 290,000 compounds, 0.94% hits. AID 2012, 2009;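 also: calls also rest on retests at 20 µM and on dose response follow-up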
PHOSPHO1 block: PubChem AID 1565; Phosphoethanolamine/phosphocholine phosphatase (Homo sapiens), Q8TCT1; recombinant PHOSPHO1, absorbance phosphatase assay; inhibition, % at 13.3 µM; 290,000 compounds, 1.1% hits; in the data active = inhibition above about 60%
Target sequence (Q8TCT1 whole entry, looked up): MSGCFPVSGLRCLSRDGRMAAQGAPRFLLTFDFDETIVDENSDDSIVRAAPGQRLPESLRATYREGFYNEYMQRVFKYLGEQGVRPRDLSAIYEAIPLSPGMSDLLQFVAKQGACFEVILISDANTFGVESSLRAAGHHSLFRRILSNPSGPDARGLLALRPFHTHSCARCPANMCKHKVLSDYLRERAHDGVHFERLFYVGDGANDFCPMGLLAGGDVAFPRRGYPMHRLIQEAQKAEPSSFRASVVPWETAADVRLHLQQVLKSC
* = called active by the depositor; i = inactive; ? = inconclusive; . = not tested or not shown; + = active, no number. Compounds with a hit are over-represented: about 2.6% of the library has one in this group of screens. Unless noted, no rule for the calls is given here.

SMILES	PABP FP inh	PABP1 MLLE inh	ABCB6 inh MLPCN	AI-2 QS modul	eIF4H FP inh	PHOSPHO1 block
CCn1c(NN)nc2sc3c(c2c1=O)CCC3	+	-52.1	103.0	.	52.3*	86.5*
CCc1ccc(-n2c(Cn3nc(C(F)(F)F)cc3C)n[nH]c2=S)cc1	i	-9.0	80.0	0.4	-10.7	88.9*
Cc1ccc(C)c(CSc2nnc(-c3cccnc3)o2)c1	i	-10.2	93.0	-79.6*	-2.4	-16.4
CC(C)(C)n1nnnc1C(c1ccccc1)N1CCN(CCN2CCOCC2)CC1 (stereo not given)	.	.	97.0	.	.	.
CC(C)(C)c1ccc(C(=O)NC(=S)N2CCCCCC2)cc1	i	16.5	95.0	43.5	3.8	38.1
c1coc(-c2nc3ccccc3nc2-c2ccco2)c1	+	32.0	98.0	18.0	102.1*	27.5
O=[N+]([O-])c1nccn1CCCCCCCCCCCN1CCOCC1	.	7.0	99.0	.	.	.
COC(=O)CCCC1=CC2=CC(=O)C(C)(OC(=O)c3cccs3)C(=O)C2=CN1C1CCCCC1 (stereo not given)	i	16.4	101.0	5.9	18.5	8.9
CCOC(=O)[C@]12CCC=C1N(Cc1ccco1)C(=O)[C@H](CC(=O)NCCc1ccccc1OC)C2	.	.	99.0	.	.	.
Cc1nc2cc(OC3(C)CCN(Cc4ccc(OC(F)(F)F)cc4)C3)ccc2s1 (stereo not given)	.	-6.5	94.0	.	.	.
Oc1ccc(/C=N/N=C(c2ccccc2)c2ccccc2)c(O)c1O	+	6.4	104.0	.	84.7*	-3.4
O=C(Nc1nnc(C2=COCCO2)o1)c1cccc([N+](=O)[O-])c1	i	-7.0	96.0	23.2	-5.4	7.7
CCOC(=O)N1CCN(Cc2cc(Cl)c3cccnc3c2O)CC1	i	.	.	-78.0*	11.9	43.6
Cc1ccc(S(=O)(=O)/N=C2/C=C(Sc3ncn[nH]3)C(=O)c3ccccc32)cc1	i	50.3*	105.0	.	7.2	73.1*
N#Cc1c(N)n(-c2ccc(N)cc2)c2nc3ccccc3nc12	i	11.3	95.0	37.5	-1.2	1.0
COc1ccc2oc(=O)c(C(=O)NCc3ccccc3)cc2c1	i	-0.1	97.0	10.1	-3.4	44.4
CCOC(=O)C1=C(CC)OC(N)=C(C#N)C1c1ccc(OC)c(OC)c1OC (stereo not given)	i	-7.5	103.0	-8.4	-2.2	-9.7
CCOC(=O)C1=CCN(S(=O)(=O)c2ccc(C)cc2)C1c1ccc(C(C)C)cc1 (stereo not given)	.	-1.0	98.0	.	.	.
S=c1[nH]nc(COc2ccccc2)n1C1CCCCC1	i	22.6	90.0	15.6	-6.7	65.5*
CCCN1CCCc2cc(CN)ccc21	+	45.1*	124.0	33.2	58.1*	21.4
COc1ccc(-c2nc(-c3ccc(Br)cc3)no2)c(OC)c1	i	-2.5	98.0	11.0	-8.7	6.9
Cc1ccc2nc3c(cc(S(=O)(=O)c4ccccc4)c(=N)n3Cc3ccco3)c(=O)n2c1	i	-10.9	90.0	4.1	70.4	10.6
CCOC(=O)N/N=C(/C)c1ccc([N+](=O)[O-])o1	i	-6.7	89.0	-87.6*	-1.6	24.4
Cc1ccc(/C=N/NC(=O)Cn2cnc3ccccc32)cc1	+	-4.2	88.0	-2.2	89.1*	31.7
O=C(NCc1ccccc1Cl)C1CCN(S(=O)(=O)N2CCC3(CC2)OCCO3)CC1	i	-1.6	95.0	-0.2	3.8	44.7
CCOC(=O)C1=C[C@@H](C(C)(C)C)N(S(=O)(=O)c2ccc(C)cc2)[C@H]1c1cccc2ccccc12	.	16.5	94.0	.	.	.
COc1ccc(Br)cc1/C=c1\sc2nc(-c3ccco3)nn2c1=O	+	19.1	100.0	11.2	93.8*	-7.5
CCCC(C)NC(=O)CSc1nnc(-c2c[nH]c3ccccc23)o1 (stereo not given)	i	-4.5	96.0	12.2	-1.5	73.2*
